Assay results taken from PubChem BioAssay (NCATS).
Inconclusive results are not listed. Activity calls are given as the source filed them. Unless noted, the call rests on the fitted dose curve; in most records, active means well fitted curve in the direction sought with a large enough effect; inconclusive means small, poorly fitted or top-dose-only effect, or another doubt; inactive means no such curve, though single readings can be large; an effect the other way counts as inactive or inconclusive.

Legend:
[1] = qHTS assay to identify small molecule inhibitors of chordoma cells - UCH-1 (AID 1259355); further: on the % scale 0 is the no-effect control and ±100 the full control effect; nearly all actives have a fitted effect of over 55% in size
Summary of the method: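 800 cells/well, overnight attach; compounds pinned at 15 concs, then auranofin/camptothecin/doxorubicin/rubitecan/topotecan combo added; 48hr 37 C, 5% CO2; CellTiter-Glo, 30min RT, luminescence.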

[2] = qHTS assay to identify small molecule inhibitors of chordoma cells - UCH-2 (AID 1259356); further: on the % scale 0 is the no-effect control and ±100 the full control effect
[3] = P-glycoprotein substrates identified in KB-8-5-11 adenocarcinoma cell line, qHTS therapeutic library screen (AID 1346987); further: on the % scale 0 is the no-effect control and ±100 the full control effect; nearly all actives have a fitted effect of over 65% in size
Summary of the method: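 Compounds are pinned in dose-response onto KB-8-5-11 cells (500 cells/well, colchicine-free medium) and left 72 h at 37 degree C. CellTiter-Glo luminescence then yields AC50 values.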

[4] = Natriuretic polypeptide receptor (hNpr1) antagonism - Pilot counterscreen GloSensor control cell line (AID 1347045; calls by dose curve; further: on the % scale 0 is the no-effect control and ±100 the full control effect)
Summary of the method: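 Control counterscreen: luciferase cGMP-biosensor HEK293 cells (no Npr1) received compound for 30 min at room temperature after GloSensor substrate loading. Luminescence was measured before and 20 min after soluble guanylyl cyclase activation by 50 uM nitroprusside.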

[5] = molecular target: T1, Tyrosine-protein phosphatase non-receptor type substrate 1 (Homo sapiens) + Leukocyte surface antigen CD47 (Homo sapiens) (UniProt P78324+Q08722); assay: CD47-SIRPalpha protein protein interaction - LANCE assay qHTS validation (AID 1347057; active means well fitted curve in the direction sought with a large enough effect in the signal ratio, with a control signal flat, not every such curve was filed as active; the % refers to the signal ratio; further: 0% is about no effect)
T1 sequence (P78324 whole entry, looked up, the tested form may be a part): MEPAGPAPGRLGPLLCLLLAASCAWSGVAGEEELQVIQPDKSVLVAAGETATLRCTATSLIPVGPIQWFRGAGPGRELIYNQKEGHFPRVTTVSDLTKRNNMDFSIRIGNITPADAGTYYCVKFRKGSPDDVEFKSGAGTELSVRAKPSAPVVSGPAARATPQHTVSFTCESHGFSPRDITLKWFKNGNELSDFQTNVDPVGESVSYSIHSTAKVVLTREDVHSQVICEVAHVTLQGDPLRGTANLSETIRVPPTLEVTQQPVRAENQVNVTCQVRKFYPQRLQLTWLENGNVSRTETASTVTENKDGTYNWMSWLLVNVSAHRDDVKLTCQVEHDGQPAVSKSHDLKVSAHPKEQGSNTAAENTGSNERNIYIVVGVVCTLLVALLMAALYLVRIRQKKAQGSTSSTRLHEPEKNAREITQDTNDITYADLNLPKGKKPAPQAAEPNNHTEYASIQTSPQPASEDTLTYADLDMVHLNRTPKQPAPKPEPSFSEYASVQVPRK
T1 sequence (Q08722 whole entry, looked up, the tested form may be a part): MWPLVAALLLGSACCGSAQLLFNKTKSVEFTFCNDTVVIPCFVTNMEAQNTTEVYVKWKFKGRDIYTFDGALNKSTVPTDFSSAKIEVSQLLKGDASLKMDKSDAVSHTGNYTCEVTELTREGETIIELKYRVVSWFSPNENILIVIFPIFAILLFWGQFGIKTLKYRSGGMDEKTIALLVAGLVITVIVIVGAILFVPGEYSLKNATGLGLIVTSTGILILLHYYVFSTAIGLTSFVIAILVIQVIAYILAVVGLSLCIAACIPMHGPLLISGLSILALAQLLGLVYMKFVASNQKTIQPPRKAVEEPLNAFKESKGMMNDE
Summary of the method: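 Inhibition of soluble CD47/SIRPalpha ectodomain association by titrated compounds, measured as 665/615 nm time-resolved FRET ratio after sequential 30 min room-temperature incubations.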

[6] = molecular target: T1, Tyrosine-protein phosphatase non-receptor type substrate 1 (Homo sapiens) + Leukocyte surface antigen CD47 (Homo sapiens); assay: CD47-SIRPalpha protein protein interaction - Alpha assay qHTS validation (AID 1347059);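 further: bead proximity luminescence from CD47 binding SIRPalpha after compound preincubation with SIRPalpha; on the % scale 0 is the no-effect control and ±100 the full control effect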
Summary of the method: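 AlphaScreen signal between CD47-His (12.5 nM) and biotin-SIRPalpha (25 nM) soluble extracellular domains, bead-captured via Ni-NTA and streptavidin. Compounds, in 7-point titrations, met SIRPalpha 30 min before CD47; PBS pH 7.4 with 0.05% IGEPAL.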

[7] = molecular target: Parathyroid hormone/parathyroid hormone-related peptide receptor (Homo sapiens) (UniProt Q03431); assay: qHTS for PTHR1 Agonists: Optimization Screen against the NCGC LOPAC library (AID 1347079);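 further: GloSensor cAMP luminescence in HEK-293 GP2 cells expressing human PTHR1 with IBMX; 0% is about no effect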
Parathyroid hormone/parathyroid hormone-related peptide receptor (Homo sapiens), sequence (Q03431 whole entry, looked up): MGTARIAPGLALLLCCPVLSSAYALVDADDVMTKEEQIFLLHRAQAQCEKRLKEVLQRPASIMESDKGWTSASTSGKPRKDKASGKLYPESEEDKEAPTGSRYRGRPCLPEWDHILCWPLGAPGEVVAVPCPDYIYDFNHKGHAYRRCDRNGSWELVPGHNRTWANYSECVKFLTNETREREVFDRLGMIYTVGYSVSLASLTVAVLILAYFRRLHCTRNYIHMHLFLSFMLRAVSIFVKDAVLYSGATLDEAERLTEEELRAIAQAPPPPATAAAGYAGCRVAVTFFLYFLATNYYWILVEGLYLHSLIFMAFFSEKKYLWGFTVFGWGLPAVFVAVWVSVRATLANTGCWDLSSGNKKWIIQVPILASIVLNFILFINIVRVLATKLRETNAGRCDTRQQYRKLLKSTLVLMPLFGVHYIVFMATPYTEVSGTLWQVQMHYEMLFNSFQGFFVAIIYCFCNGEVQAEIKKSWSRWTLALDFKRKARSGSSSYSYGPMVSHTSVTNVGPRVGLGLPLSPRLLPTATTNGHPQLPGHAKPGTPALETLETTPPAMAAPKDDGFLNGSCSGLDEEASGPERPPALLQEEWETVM
Summary of the method: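 HEK-293 GP2 cells, PTHR1 + GloSensor cAMP; 3000 cells/well, o/n. Luciferin + IBMX 0.5mM each (stock), 1 hr 37C. Cpd titration, 1 hr 37C. Lum after 15 min RT. Ctrl M-PTH(1-15) top 10uM.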

[8] = NS1 protein of Zika virus - qHTS assay to identify small molecule inhibitors in human HEK 293 cells (AID 1347053);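 further: plate controls were infected untreated cells for no effect and uninfected cells for full effect; nearly all actives have a fitted effect of over 55% in size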
Summary of the method: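 In this cell-based screen, HEK 293 cultures received compound for one hour before Zika MR766 at MOI = 0.5. NS1 was quantified 24 hours later by TR-FRET, normalized to virus-free wells and infected wells.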

[9] = qHTS of pediatric cancer cell lines to identify multiple opportunities for drug repurposing: Primary screen for TC32 cells (AID 1347089); further: on the % scale 0 is the no-effect control and ±100 the full control effect; nearly all actives have a fitted effect of over 60% in size
Summary of the method: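 TC32 cells, 500-1,000/well in growth medium, compound-treated 48 h at 37 °C; viability from CellTiter-Glo luminescence. Primary screen: MIPE 11-point (0.78 nM–46 µM final), NPC 8-point (0.59 nM–46 µM final); confirmatory at 11-point dilutions.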

[10] = qHTS of pediatric cancer cell lines to identify multiple opportunities for drug repurposing: Primary screen for DAOY cells (AID 1347090);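 further: plate controls were DMSO for no effect and bortezomib for full effect; nearly all actives have a fitted effect of over 55% in size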
Summary of the method: (§1)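 Cell viability, CellTiter-Glo luminescence; 500-1,000 cells/well, 8- or 11-point titration, 48 h compound exposure at 37 degrees C, 5% CO2. Controls: DMSO neutral, bortezomib 2.3 µM final as positive.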

[11] = qHTS of pediatric cancer cell lines to identify multiple opportunities for drug repurposing: Primary screen for SJ-GBM2 cells (AID 1347091);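 further: plate controls were DMSO neutral control for no effect and bortezomib for full effect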
Summary of the method: as §1

[12] = molecular target: Atrial natriuretic peptide receptor 1 (Homo sapiens) (UniProt P16066); assay: Natriuretic polypeptide receptor (hNpr1) antagonism - Pilot screen (AID 1347049; calls by dose curve;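 further: HEK293 cells with hNpr1 and GloSensor cGMP luciferase stimulated by 0.1 nM hNppA; agonist-evoked cGMP luminescence read 20 min after hNppA addition; on the % scale 0 is the no-effect control and ±100 the full control effect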)
Atrial natriuretic peptide receptor 1 (Homo sapiens), sequence (P16066 whole entry, looked up): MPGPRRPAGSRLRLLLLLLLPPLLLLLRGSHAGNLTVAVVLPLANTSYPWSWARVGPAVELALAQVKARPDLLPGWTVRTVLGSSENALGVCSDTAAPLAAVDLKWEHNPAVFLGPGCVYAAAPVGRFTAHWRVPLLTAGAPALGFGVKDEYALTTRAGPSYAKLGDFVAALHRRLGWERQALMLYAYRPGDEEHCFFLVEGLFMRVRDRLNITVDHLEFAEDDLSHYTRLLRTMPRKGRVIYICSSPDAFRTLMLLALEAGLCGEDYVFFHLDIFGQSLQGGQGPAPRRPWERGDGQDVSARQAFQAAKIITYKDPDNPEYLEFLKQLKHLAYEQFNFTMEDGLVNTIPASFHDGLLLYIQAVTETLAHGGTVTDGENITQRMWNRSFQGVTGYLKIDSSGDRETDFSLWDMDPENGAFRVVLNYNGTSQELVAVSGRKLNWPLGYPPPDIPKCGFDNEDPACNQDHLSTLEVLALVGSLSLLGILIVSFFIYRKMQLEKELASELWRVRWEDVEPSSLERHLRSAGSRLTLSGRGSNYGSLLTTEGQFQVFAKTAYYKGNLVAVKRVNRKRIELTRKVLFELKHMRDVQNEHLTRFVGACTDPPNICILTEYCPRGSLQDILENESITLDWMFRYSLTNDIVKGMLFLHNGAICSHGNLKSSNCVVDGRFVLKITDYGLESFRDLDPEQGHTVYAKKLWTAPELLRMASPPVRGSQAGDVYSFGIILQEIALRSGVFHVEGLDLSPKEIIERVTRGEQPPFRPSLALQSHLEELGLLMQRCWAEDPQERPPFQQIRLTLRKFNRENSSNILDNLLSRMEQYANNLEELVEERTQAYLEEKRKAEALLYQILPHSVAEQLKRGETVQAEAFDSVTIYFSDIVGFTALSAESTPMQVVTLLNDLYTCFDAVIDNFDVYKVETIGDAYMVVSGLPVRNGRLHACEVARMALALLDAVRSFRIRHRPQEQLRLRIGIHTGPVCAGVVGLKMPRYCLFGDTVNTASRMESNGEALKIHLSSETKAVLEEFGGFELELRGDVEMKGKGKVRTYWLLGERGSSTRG
Summary of the method: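 Receptor antagonism read as cGMP-dependent luminescence in hNpr1/pGS-40F HEK293 cells: pre-read after 30 min compound exposure, post-read 20 min after hNppA agonist at 0.1 nM final, all at room temperature, protected from light; A-71915 titration as control.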

[13] = molecular target: Atrial natriuretic peptide receptor 2 (Homo sapiens) (UniProt P20594); assay: Natriuretic polypeptide receptor (hNpr2) antagonism - Pilot subtype selectivity assay (AID 1347050; calls by dose curve; further: on the % scale 0 is the no-effect control and ±100 the full control effect)
Atrial natriuretic peptide receptor 2 (Homo sapiens), sequence (P20594 whole entry, looked up): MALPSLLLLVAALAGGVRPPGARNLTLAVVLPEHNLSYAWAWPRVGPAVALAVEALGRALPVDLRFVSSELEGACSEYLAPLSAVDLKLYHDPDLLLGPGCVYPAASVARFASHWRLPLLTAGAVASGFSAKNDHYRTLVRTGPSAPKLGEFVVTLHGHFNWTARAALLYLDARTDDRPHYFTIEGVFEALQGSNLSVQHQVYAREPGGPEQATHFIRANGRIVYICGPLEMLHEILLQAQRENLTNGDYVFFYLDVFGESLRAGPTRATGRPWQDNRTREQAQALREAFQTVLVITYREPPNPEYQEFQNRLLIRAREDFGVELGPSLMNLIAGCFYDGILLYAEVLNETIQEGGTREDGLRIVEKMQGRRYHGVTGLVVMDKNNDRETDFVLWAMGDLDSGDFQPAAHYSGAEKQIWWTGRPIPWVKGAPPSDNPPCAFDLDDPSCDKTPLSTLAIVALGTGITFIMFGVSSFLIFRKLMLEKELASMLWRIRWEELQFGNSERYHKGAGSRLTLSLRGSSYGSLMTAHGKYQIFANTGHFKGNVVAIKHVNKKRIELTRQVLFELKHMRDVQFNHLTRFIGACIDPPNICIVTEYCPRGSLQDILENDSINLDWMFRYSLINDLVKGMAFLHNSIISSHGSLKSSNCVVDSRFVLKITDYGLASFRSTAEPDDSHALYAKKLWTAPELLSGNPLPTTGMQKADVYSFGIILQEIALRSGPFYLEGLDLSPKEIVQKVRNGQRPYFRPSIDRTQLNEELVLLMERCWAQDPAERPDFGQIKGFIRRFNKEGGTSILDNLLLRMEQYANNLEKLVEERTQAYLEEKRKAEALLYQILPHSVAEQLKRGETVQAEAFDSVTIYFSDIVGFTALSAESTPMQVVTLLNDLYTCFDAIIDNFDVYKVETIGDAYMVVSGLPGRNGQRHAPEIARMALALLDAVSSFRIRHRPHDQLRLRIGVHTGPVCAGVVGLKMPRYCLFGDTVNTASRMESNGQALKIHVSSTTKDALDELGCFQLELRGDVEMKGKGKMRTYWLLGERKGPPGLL
Summary of the method: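 Antagonist mode: compounds (LOPAC1280, seven 1:5 dilutions) added 30 min before 1 nM hNppC stimulation of hNpr2-HEK293 cGMP-sensor cells; luminescence read before and 20 min after agonist at ambient temperature.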

[14] = P-glycoprotein substrates identified in KB-3-1 adenocarcinoma cell line, qHTS therapeutic library screen (AID 1346986); conditions: KB-3-1 parental cells viability, CellTiter-Glo, 72 h; at 44.5 µM (top of the series) unless noted; further: nearly all actives have a fitted effect of over 60% in size
Summary of the method: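 Viability read by CellTiter-Glo after 72 h compound exposure in dose-response of KB-3-1 and KB-8-5-11 (P-gp-high) cells. Hits needed AC50 < 10 uM, >50% maximum response and curve class -1.1 to -2.4. Cherry-picks retested ± tariquidar, including pcDNA/MDR-19 HEK-293 pair.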

[15] = molecular target: T1, Tyrosine-protein phosphatase non-receptor type substrate 1 (Homo sapiens) + Leukocyte surface antigen CD47 (Homo sapiens); assay: CD47-SIRPalpha protein protein interaction - HTRF assay qHTS validation (AID 1347058; active means well fitted curve in the direction sought with a large enough effect in the signal ratio, not every such curve was filed as active; the % refers to the signal ratio; further: 0% is about no effect)
Summary of the method: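 Soluble extracellular domains (6His-CD47, Avi-tag-biotinylated SIRPalpha) in PBS pH 7.4 with 0.05% IGEPAL CA-630. Compounds were preincubated 30 min at RT with CD47 and anti-His-Eu, then SIRPalpha and SAV-XL665 were added. TR-FRET 665/615 ratio.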

[16] = Identifying Small Molecule Inhibitors of Pancreatic Cancer Stem Cells (SN12C, Adherent) (AID 1259358);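 further: cell survival measured after 48 h of compound exposure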
Summary of the method: (§2)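 Cytotoxicity read by CellTiter-Glo luminescence after 48 h compound exposure at 37C; percent activity scaled between DMSO-treated cells and cell-free wells. Spheroid formats used cells pre-formed 14 days in stem cell media on hydrogel.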

[17] = Identifying Small Molecule Inhibitors of Pancreatic Cancer Stem Cells (A278, Adherent) (AID 1259361);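 further: 100% = DMSO-treated cells and 0% = cell-free media-only wells; nearly all actives have a fitted effect of over 35% in size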
Summary of the method: as §2

CN1CCN(C2Cc3ccccc3Sc3ccc(Cl)cc32)CC1 (configuration not stated)
inactive: Potency [1] | outcome [2] | Potency [3] | outcome [4] | outcome [5] | outcome [6] | Potency [7]

OCC(O)CN1CCN(c2ccccc2)CC1 (configuration not stated)
inactive: Potency [1] | outcome [2] | Potency [3] | Potency [8] | Potency [9] | Potency [10] | Potency [11]

CCCCCCCCCCCCCCCC(=O)NCCO
inactive: Potency [1] | outcome [2] | Potency [3] | outcome [12] | Potency [13] | Potency [8] | Potency [7] | Potency [9] | Potency [10] | Potency [11]

Nc1ccc(S(=O)(=O)Nc2nccs2)cc1
inactive: Potency [1] | outcome [2] | outcome [14] | Potency [8] | Potency [9] | Potency [10] | Potency [11]

CCCCN1CCCC[C@H]1C(=O)Nc1c(C)cccc1C
inactive: Potency [1] | outcome [2] | outcome [14] | Potency [8] | Potency [9] | Potency [10] | Potency [11]

CC(=O)CCC(=O)O
inactive: Potency [1] | outcome [2] | Potency [3] | Potency [8] | Potency [9] | Potency [10] | Potency [11]

C#CCN(C)Cc1ccccc1
inactive: Potency [1] | outcome [2] | Potency [3] | outcome [4] | outcome [12] | Potency [13] | Potency [8] | outcome [5] | outcome [15] | outcome [6] | Potency [7] | Potency [9] | Potency [10] | Potency [11]

CN1CCC[C@@H]1Cc1c[nH]c2ccc(CCS(=O)(=O)c3ccccc3)cc12
inactive: Potency [1] | outcome [2] | outcome [14] | Potency [8] | outcome [5] | outcome [15] | outcome [6] | Potency [9] | Potency [10] | Potency [11]

O=C1c2c(O)cccc2Cc2cccc(O)c21
inactive: Potency [1] | outcome [2] | Potency [3] | Potency [8] | Potency [9] | Potency [10] | Potency [11]

NC(=O)c1ncn([C@@H]2O[C@H](CO)[C@@H](O)[C@H]2O)c1N
inactive: Potency [1] | outcome [2] | outcome [16] | IC50 (viability decrease) [17] | Potency [3] | Potency [8] | Potency [9] | Potency [10] | Potency [11]

CCC(=O)Nc1ccc(O)cc1
inactive: Potency [1] | outcome [2] | Potency [3] | Potency [8] | Potency [9] | Potency [10] | Potency [11]

CCCCC/C(C=O)=C\c1ccccc1
inactive: Potency [1] | outcome [2] | Potency [3] | Potency [8] | Potency [9] | Potency [10] | Potency [11]

c1ccc(CN(CC2=NCCN2)c2ccccc2)cc1
inactive: Potency [1] | outcome [2] | Potency [3] | Potency [8] | Potency [9] | Potency [10] | Potency [11]

COc1cc(C(=O)N2CCOCC2)cc(OC)c1OC
inactive: Potency [1] | outcome [2] | Potency [3] | Potency [8] | Potency [9] | Potency [10] | Potency [11]

CN(C)CCCO[C@@H]1[C@H]2OC(C)(C)O[C@H]2O[C@@H]1C(O)CO (some centres not stated)
inactive: activity, negative = inhibition [1] -7.27% [at 1.88 µM] | outcome [2] | Potency [3] | Potency [8] | Potency [9] | Potency [10] | Potency [11]

O=C(O)c1ccccc1-c1ccc(C(F)(F)F)cc1
inactive: Potency [1] | outcome [2] | Potency [3] | Potency [8] | Potency [9] | Potency [10] | Potency [11]

CCOC(=O)c1ccc(O)cc1
inactive: Potency [1] | outcome [2] | Potency [3] | Potency [8] | Potency [9] | Potency [10] | Potency [11]

CC(C)(O)c1ccccc1CC[C@@H](SCC1(CC(=O)O)CC1)c1cccc(/C=C/c2ccc3ccc(Cl)cc3n2)c1
inactive: Potency [1] | outcome [2] | Potency [3] | Potency [8] | Potency [9] | Potency [10] | Potency [11]

C[C@@H](O)[C@H](N)C(=O)O
inactive: Potency [1] | outcome [2] | Potency [3] | Potency [8] | Potency [9] | Potency [10] | Potency [11]

Cc1c(Cl)cccc1Nc1ccccc1C(=O)O
inactive: Potency [1] | outcome [2] | Potency [3] | Potency [8] | Potency [9] | Potency [10] | Potency [11]

Cc1cccc(C)c1NC(=O)CN(CC(=O)O)CC(=O)O
inactive: Potency [1] | outcome [2] | Potency [3] | Potency [8] | Potency [9] | Potency [10] | Potency [11]

CC(=O)Nc1ccc(/C=N/NC(N)=S)cc1
inactive: Potency [1] | outcome [2] | Potency [3] | Potency [8] | Potency [9] | Potency [10] | Potency [11]

O=S(=O)(O)NC1CCCCC1
inactive: Potency [1] | outcome [2] | Potency [3] | Potency [8] | Potency [9] | Potency [10] | Potency [11]

CO/N=C(\C(=O)N[C@@H]1C(=O)N2C(C(=O)O)=C(CSc3nc(=O)c(O)nn3C)CS[C@H]12)c1csc(N)n1
inactive: Potency [1] | outcome [2] | Potency [3] | Potency [8] | Potency [9] | Potency [10] | Potency [11]

CCn1cc(C(=O)O)c(=O)c2cnc(N3CCNCC3)nc21
inactive: Potency [1] | outcome [2] | Potency [3] | Potency [8] | Potency [9] | Potency [10] | Potency [11]

CC(C)(C)C(=O)C(Oc1ccc(Cl)cc1)n1ccnc1 (configuration not stated)
inactive: Potency [1] | outcome [2] | Potency [3] | Potency [8] | Potency [9] | Potency [10] | Potency [11]
